# Assay results as given in PubChem BioAssay (Tox21).
# Inconclusive results are not listed. Unmarked numbers belong to inactive results. The call rests on the fitted dose curve; in most records, active means well fitted inhibition curve with a large enough effect in the repeat runs; inconclusive means weak or mixed curves, or effect the other way; inactive means no such curve, though single readings can be large or run the other way.
# Assay: qHTS assay to identify small molecule antagonists of the retinoic acid receptor (RAR) signaling pathway (AID 1159552; further: nearly all actives have a fitted effect of over 50% in size)
# Conditions: C3RL4 RARE luciferase reporter, retinol-stimulated, 6 h; series mostly up to 92.4 µM; activity, negative = inhibition: at the top concentration
# Text: National Center for Advancing Translational Sciences [NCATS]
# NIH Chemical Genomics Center [NCGC]
# U.S. Environmental Protection Agency [EPA]
# National Institutes of Environmental Health Sciences [NIEHS]
# National Toxicology Program [NTP]
# U.S. Food and Drug Administration [FDA]
# All-trans Retinoic acid (atRA) is the potent natural metabolite of retinol and plays an important role in normal embryonic development and maintenance of cellular phenotype in adult animals. atRA is the activating ligand for the retinoic acid receptors (RARs) which form heterodimers with retinoid X receptors (RXRs) on the retinoic acid response element (RARE). Through activation of the RAR/RXRs nuclear receptors, atRA regulates the transcription of a large number of protein-coding genes and regulatory RNAs. Intracellular levels of atRA are controlled by the retinol signaling pathway (RSP) that regulates the biosynthesis and catabolism of atRA to maintain physiological levels. Chemicals that interfere with the RSP can cause abnormal intracellular levels of atRA and therefore are potential developmental toxicants. To assess compounds for the potential adverse effect on embryonic development through interfering with retinol signaling, a cell-based RARE luciferase reporter gene assay was used. C3RL4 cell line (OARSA/CFSAN/FDA, Laurel, MD) was used to screen Tox21 10K compound library for identifying inhibitors of the RSP.
# Tox21 Assay Protocol Summary:
# C3RL4 cells were seeded at 1,000/well in 4 uL of assay medium into white solid 1,536-well tissue culture plates (Greiner Bio-One North America Inc. Monroe, NC) using a Multidrop Combi (Thermo Scientific, Waltham, MA) dispenser. After incubation at 37 C and 5% CO2 for an overnight, 23 nL of compounds dissolved in DMSO, positive control or DMSO only were transferred by a Pintool station (Kalypsys, San Diego, CA). One ul of 1 uM (final concentration) of Retinol was added right after the compound addition by using a Flying Reagent Dispenser (FRD) (Aurora Discovery, San Diego, CA). After 6 hr incubation at 37 C and 5% CO2, 5 uL of Amplite Luciferase reagent (AAT Bioquest Inc. Sunnyvale, CA) was added to each assay plate using an FRD. Luminescence was quantified on a ViewLux plate reader (PerkinElmer, Waltham, MA) after 30 min incubation at room temperature.
# On the % scale 0 is the no-effect control and ±100 the full control effect.
row,Structure (SMILES),"activity, negative = inhibition"
1,CCNCCO,11.2%
2,CCCOCCC,12.6%
3,Cc1ccc(C=O)s1,20.5%
4,CCCCCCCCc1ccc(S(=O)(=O)O)cc1,-8.9%
5,CC/C=C\CCOC(=O)C(C)C,18.9%
6,C1CSCCS1,28.8%
7,O=C1CCC(C2CCCCC2)CC1,6.54%
8,CC(C)c1ccccc1,236%
9,C[C@@H]1CN(c2c(F)c(N)c3c(=O)c(C(=O)O)cn(C4CC4)c3c2F)C[C@H](C)N1,6.27% [at 19 µM]
10,COC(=O)/C=C(/C)N,0.305% [at 42.5 µM]
11,CC1=C2[C@H](/C=C(\C)C(=O)O)CC[C@@H](C)[C@H]2CC1,88.5%
12,CN(CC1(C)CCCO1)S(=O)(=O)c1ccc(Cl)c(S(N)(=O)=O)c1 (stereo not given),3.15% [at 42.5 µM]
13,CN1[C@@H]2CC[C@H]1CC(OC(=O)c1c[nH]c3ccccc13)C2 (stereo not given in full),5.87% [at 42.5 µM]
14,CCCN(CCC)C(=O)C(CCC(=O)O)NC(=O)c1ccccc1 (stereo not given),11.4% [at 42.5 µM]
15,CCOc1ccc2nc(N)sc2c1,116%
16,O=C1CCCc2ccccc21,-3.65%
17,NNS(=O)(=O)c1ccc(Oc2ccc(S(=O)(=O)NN)cc2)cc1,-31.4%
18,CC(C)=CCC[C@](C)(O)[C@@H]1CC=C(C)CC1,-5.53%
19,O=C(O)c1ccccc1Nc1cc(Cl)ccc1C(=O)O,-145% [at 19 µM]
20,CCc1nnc(NS(=O)(=O)c2ccc(N)cc2)s1,8.11% [at 42.5 µM]

row,Structure (SMILES),"activity, negative = inhibition"
1,CCCCC1CCC(=O)O1 (stereo not given),20.3%
2,OCc1c2ccccc2cc2ccccc12,52.4%
3,CCCOc1ccc2c(c1)CC[C@@H]1[C@@H]2CC[C@]2(C)C(OC)CC[C@@H]12 (stereo not given in full),25.8% [at 42.5 µM]
4,Oc1ccccc1C=NCc1ccccc1,67% [at 42.5 µM]
5,CCOC(=O)[C@H](CCc1ccccc1)N[C@@H](C)C(=O)N1Cc2cc(OC)c(OC)cc2C[C@H]1C(=O)O,3.35% [at 42.5 µM]
6,CC(C)Nc1nc(N)nc(Cl)n1,-2.39%
7,O=C(Cl)c1cccc([N+](=O)[O-])c1,-2.42%
8,CCN(O)CC,-0.841%
9,OCCN(CCO)c1ccccc1,28.2%
10,COc1ccc(Nc2ccc(OC)cc2)cc1,55.9%
11,FC(F)(F)C(F)(F)C(F)(F)C(F)(F)C(F)(F)C(F)(F)C(F)(F)C(F)(F)Br,-1.19% [at 42.5 µM]
12,O=C1N(c2ccccc2)c2ccccc2C1(Cc1ccncc1)Cc1ccncc1,-18.9% [at 42.5 µM]
13,CCCCCCCCCC/C=C/C#N,-13.7%
14,C=Cc1ccccc1,-3.25%
15,CCN(CCCc1ccccc1)CCCc1ccccc1,-20.7% [at 42.5 µM]
16,O=S(=O)(O)C(F)(F)F,1.77%
17,CC1(C)S[C@@H]2[C@H](NC(=O)C(C(=O)O)c3ccccc3)C(=O)N2[C@H]1C(=O)O (stereo not given in full),-3.4% [at 42.5 µM]
18,NC(=O)NS(=O)(=O)c1ccc(Cl)cc1,-5.03% [at 42.5 µM]
19,C=CCCC=C,-29.7%
20,COc1ccccc1OCC(O)COC(N)=O (stereo not given),16.9% [at 42.5 µM]
